In the supplement of paper PMC10849652 one finds log2 fold change data, which are given here for 39 targets.

The full data set covers some 7,900 targets. This sample favours those with a hit. About 0.6% of all pairs of compound and target were hits. Unmarked numbers belong to inactive results.

Sequence of UniProt P22059 (P22059 whole entry, looked up): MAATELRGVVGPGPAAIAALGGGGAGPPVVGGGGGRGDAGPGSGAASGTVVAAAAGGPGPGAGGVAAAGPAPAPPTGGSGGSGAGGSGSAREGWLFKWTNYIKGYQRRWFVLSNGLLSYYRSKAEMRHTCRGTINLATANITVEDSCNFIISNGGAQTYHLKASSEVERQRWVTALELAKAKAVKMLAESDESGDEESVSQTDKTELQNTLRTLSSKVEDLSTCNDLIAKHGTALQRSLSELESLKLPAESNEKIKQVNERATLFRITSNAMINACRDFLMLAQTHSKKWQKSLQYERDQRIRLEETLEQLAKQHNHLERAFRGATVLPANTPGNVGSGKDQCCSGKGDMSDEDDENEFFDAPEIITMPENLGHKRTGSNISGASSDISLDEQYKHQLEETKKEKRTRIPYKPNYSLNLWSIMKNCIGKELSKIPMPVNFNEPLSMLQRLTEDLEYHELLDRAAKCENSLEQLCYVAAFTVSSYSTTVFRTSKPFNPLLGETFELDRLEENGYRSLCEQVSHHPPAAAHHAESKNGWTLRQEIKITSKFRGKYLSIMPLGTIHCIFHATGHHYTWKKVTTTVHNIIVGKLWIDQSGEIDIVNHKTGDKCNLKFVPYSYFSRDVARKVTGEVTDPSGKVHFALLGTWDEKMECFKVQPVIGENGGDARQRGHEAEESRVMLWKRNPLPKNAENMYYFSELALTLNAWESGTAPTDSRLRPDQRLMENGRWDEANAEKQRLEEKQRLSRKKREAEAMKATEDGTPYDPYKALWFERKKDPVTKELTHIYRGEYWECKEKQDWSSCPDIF
Sequence of UniProt Q9BW27 (Q9BW27 whole entry, looked up): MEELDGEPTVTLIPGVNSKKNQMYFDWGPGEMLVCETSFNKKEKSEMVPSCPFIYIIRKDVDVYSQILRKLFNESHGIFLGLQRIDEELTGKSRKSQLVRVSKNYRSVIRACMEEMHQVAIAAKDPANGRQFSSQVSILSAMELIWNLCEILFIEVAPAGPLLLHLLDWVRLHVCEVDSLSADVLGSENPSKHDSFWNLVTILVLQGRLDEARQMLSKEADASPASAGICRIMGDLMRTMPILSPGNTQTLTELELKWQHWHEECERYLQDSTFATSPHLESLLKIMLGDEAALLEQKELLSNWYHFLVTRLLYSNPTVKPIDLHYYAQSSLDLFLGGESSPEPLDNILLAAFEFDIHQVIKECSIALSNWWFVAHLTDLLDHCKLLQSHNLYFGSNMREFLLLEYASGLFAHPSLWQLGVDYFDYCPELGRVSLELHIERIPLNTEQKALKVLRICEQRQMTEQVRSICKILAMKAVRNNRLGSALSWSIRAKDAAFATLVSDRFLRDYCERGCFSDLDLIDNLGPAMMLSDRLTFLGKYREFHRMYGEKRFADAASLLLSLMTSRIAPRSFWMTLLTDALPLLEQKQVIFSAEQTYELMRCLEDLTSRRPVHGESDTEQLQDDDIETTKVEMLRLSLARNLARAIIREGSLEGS
Sequence of UniProt Q9NR45 (Q9NR45 whole entry, looked up): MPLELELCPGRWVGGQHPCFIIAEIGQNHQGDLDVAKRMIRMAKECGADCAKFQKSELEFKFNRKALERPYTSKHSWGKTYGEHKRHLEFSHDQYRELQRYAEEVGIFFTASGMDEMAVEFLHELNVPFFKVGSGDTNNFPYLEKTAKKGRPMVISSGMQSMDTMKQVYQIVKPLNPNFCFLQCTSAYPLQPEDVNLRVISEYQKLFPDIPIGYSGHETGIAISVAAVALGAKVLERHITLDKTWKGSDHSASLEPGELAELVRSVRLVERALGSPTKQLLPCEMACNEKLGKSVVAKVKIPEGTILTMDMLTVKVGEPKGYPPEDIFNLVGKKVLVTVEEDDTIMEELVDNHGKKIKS
Sequence of UniProt Q9NRP0 (Q9NRP0 whole entry, looked up): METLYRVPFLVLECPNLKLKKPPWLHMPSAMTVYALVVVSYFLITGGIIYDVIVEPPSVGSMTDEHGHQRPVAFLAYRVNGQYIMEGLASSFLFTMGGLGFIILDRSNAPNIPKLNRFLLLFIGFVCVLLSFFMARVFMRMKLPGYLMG
Sequence of UniProt O00566 (O00566 whole entry, looked up): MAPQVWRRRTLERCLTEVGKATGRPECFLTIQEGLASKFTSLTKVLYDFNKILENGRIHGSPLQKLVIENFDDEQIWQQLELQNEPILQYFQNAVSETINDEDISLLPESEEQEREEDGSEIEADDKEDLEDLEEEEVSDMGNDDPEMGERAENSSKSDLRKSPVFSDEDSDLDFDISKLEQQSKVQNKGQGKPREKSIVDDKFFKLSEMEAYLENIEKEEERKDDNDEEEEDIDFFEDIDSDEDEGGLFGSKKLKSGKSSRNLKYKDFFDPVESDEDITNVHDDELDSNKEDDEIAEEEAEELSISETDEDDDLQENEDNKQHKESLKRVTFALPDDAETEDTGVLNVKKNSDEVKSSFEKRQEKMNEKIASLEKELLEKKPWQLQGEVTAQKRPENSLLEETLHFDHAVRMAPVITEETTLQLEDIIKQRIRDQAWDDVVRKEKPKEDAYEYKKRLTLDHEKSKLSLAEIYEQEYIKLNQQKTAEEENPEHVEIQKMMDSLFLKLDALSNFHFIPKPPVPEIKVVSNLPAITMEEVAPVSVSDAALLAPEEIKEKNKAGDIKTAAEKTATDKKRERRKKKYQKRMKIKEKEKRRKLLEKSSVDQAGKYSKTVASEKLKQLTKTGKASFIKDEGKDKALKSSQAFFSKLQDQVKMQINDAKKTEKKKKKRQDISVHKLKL
Sequence of UniProt O95747 (O95747 whole entry, looked up): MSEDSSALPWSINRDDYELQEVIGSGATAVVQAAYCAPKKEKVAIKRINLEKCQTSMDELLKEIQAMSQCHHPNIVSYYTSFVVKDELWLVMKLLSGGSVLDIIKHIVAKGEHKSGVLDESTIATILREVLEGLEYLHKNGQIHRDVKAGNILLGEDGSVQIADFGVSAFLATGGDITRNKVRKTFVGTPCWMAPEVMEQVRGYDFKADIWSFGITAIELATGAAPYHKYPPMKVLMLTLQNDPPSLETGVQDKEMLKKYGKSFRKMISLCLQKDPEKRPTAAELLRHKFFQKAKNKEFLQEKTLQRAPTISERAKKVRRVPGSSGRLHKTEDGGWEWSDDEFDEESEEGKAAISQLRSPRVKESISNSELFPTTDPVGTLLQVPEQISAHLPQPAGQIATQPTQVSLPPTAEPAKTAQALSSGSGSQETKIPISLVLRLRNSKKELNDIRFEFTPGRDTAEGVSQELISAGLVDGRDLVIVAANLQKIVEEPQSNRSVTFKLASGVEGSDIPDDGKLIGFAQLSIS
Sequence of UniProt Q9Y2X3 (Q9Y2X3 whole entry, looked up): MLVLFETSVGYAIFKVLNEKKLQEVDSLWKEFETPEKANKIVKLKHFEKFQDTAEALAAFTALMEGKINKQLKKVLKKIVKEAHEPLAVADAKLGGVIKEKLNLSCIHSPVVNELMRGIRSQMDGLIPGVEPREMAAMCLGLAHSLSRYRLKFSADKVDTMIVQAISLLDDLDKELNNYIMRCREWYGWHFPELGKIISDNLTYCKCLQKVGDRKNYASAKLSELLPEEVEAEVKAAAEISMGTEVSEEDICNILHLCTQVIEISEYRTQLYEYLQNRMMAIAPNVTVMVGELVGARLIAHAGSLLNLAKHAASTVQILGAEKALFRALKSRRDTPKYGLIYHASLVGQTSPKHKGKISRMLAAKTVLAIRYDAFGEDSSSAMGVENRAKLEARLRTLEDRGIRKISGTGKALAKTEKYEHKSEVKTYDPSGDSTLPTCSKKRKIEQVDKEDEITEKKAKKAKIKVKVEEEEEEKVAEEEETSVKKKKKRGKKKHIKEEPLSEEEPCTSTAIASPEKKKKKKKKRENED
Sequence of UniProt Q7L1V2 (Q7L1V2 whole entry, looked up): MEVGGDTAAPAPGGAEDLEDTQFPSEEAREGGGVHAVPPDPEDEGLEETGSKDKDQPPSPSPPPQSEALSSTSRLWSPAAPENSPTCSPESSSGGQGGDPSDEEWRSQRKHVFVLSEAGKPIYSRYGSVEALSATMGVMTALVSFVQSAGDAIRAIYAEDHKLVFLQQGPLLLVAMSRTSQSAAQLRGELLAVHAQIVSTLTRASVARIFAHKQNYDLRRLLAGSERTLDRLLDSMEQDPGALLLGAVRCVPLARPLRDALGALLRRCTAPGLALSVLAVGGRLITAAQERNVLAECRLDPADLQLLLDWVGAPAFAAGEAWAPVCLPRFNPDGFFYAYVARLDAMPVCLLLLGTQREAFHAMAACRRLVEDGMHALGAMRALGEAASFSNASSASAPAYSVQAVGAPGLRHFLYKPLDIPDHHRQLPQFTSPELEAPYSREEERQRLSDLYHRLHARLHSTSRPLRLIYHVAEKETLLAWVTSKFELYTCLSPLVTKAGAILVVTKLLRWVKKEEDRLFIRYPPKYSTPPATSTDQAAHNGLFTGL
Sequence of UniProt Q92692 (Q92692 whole entry, looked up): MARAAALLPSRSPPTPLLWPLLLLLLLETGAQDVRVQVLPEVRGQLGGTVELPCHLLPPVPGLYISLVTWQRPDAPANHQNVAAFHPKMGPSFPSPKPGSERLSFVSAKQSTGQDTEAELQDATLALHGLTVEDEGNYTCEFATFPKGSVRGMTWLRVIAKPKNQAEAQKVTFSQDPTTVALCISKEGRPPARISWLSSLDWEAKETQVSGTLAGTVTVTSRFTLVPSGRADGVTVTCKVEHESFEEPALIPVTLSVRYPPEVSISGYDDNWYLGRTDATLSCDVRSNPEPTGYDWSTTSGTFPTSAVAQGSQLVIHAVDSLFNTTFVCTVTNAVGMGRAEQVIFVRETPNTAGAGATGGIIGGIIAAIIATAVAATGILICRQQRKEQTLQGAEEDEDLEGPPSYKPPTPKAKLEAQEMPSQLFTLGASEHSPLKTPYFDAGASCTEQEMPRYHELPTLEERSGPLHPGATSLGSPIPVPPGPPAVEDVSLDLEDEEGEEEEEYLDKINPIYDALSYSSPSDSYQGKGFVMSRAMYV
Sequence of UniProt Q9BWT6 (Q9BWT6 whole entry, looked up): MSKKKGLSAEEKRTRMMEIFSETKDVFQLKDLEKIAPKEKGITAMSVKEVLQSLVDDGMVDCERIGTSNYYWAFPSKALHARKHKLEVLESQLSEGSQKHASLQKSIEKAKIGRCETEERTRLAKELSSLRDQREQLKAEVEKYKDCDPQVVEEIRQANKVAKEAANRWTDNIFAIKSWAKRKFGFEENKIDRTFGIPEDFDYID

Compound in the assay: CC1=C(C=C(C=C1)NC(=O)C2=CC(=CC=C2)C(C)(C)C#N)NC3=CC4=C(C=C3)N=CN(C4=O)C
Put plainly: log2 fold change, soluble protein after heating vs DMSO (PISA); higher = thermal stabilisation; K562 cells, 10 uM, 30 min; active = over 0.2 and 3.5 SD of the protein, either way, in both replicates (recomputed). Put shortly:
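K562 cells at 2×10^6 cells/mL were treated with 10 μM compound for 30 min. Aliquots were heated for 3 min across 48°C-58°C, pooled, and extracted in PBS with 0.5% NP-40 at 4°C; soluble protein was the supernatant after 21,000xg for 90 min. Soluble protein was quantified by TMTpro 16plex LC-MS/MS with channel sums equalised, and reported as log2 fold change in thermal stability against DMSO controls, with values from duplicates.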
Regarding MORF4L2 (UniProt Q15014), the log2 fold change was -0.004. For MRPL46 (UniProt Q9H2W6), the log2 fold change is 0.061. On to NCKAP1 isoform 2 (UniProt Q9Y2A7), for which the log2 fold change was 0.039.

MSTO1 (UniProt Q9BUK6): the log2 fold change is -0.032. The value for MSH3 (UniProt P20585) was 0.029; that for NANS (UniProt Q9NR45) was 0.063; that for OSTC (UniProt Q9NRP0) was 0.001. For the target NCOR1 (UniProt O75376), the log2 fold change is -0.035. As for MRPS21 (UniProt P82921), the log2 fold change was 0.015. In the case of NISCH (UniProt Q9Y2I1), the log2 fold change is 0.009. Turning to NUP85 (UniProt Q9BW27), the log2 fold change was -0.02. As for MPHOSPH10 (UniProt O00566), the log2 fold change was 0.052. To NOP58 (UniProt Q9Y2X3) belongs -0.055; to MRPS26 (UniProt Q9BYN8), 0.021. Regarding MRPS24 (UniProt Q96EL2), the log2 fold change is -0.01. To MON1B (UniProt Q7L1V2) belongs 0.064; to OSBP (UniProt P22059), 0.098; to MINK1 (UniProt Q8N4C8), -0.04.

For the target MRPS9 (UniProt P82933), the log2 fold change was 0.053. The value for NR2C2 isoform 2 (UniProt P49116) was -0.017. NUP107 (UniProt P57740): the log2 fold change was -0.035. In the case of PAFAH1B2 (UniProt P68402), the log2 fold change was 0.064. In the case of MXRA7 (UniProt P84157), the log2 fold change was -0.181. Turning to NOP53 (UniProt Q9NZM5), the log2 fold change was -0.052. Regarding MRPS25 (UniProt P82663), the log2 fold change is 0.033. In the case of MND1 (UniProt Q9BWT6), the log2 fold change was 0.034.

For the target OTUD6B (UniProt Q8N6M0), the log2 fold change is 0.045.

For NDUFB8 (UniProt O95169), the log2 fold change was 0.01. With OXSR1 (UniProt O95747), the log2 fold change is 0.019. With NOL7 (UniProt Q9UMY1), the log2 fold change is -0.06. As for MRPL34 (UniProt Q9BQ48), the log2 fold change is -0.022. Regarding MT-ATP6 (UniProt P00846), the log2 fold change is -0.009.

With MRPS35 (UniProt P82673), the log2 fold change is -0.016.

NECTIN2 (UniProt Q92692): the log2 fold change was -0.006. NAA38 isoform 2 (UniProt Q9BRA0): the log2 fold change was 0.018.

Regarding NPC1 (UniProt O15118), the log2 fold change was -0.018. In the case of NOSIP (UniProt Q9Y314), the log2 fold change was 0.02. Regarding NDUFB7 (UniProt P17568), the log2 fold change was 0.037. To PACS1 (UniProt Q6VY07) belongs -0.001.
